Test results taken from PubChem BioAssay (EPA / NIEHS).
Inconclusive results are not listed. The source made the active and inactive calls. How the source made its calls: active means hit-call score of the fitted dose curve at least 0.9, where 1 is the maximum; inconclusive means response in the unintended direction; inactive means score below 0.9.

target: Estrogen receptor (Homo sapiens) (UniProt P03372); assay: NVS_NR_hER: NovaScreen (NVS) Nuclear Receptor Binding Assay for human Estrogen Receptor (ER) (AID 2283348)
Sequence (P03372 whole entry, looked up): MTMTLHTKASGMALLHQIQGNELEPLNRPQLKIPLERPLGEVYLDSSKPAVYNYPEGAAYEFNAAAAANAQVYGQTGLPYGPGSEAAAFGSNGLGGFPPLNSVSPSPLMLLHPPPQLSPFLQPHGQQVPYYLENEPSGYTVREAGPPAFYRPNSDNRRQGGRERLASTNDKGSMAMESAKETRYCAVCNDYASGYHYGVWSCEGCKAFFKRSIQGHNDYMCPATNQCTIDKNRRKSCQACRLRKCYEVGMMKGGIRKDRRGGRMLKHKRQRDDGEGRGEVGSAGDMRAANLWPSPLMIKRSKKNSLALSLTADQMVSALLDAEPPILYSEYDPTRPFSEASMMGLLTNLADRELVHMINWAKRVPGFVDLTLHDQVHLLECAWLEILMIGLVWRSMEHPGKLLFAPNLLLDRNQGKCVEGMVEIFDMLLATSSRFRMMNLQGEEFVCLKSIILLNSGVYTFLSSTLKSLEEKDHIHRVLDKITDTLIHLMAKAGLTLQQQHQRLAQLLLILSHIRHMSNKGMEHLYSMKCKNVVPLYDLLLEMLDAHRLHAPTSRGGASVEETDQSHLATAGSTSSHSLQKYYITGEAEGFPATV
Method: NVS_NR_hER is a biochemical, single-readout assay that uses extracted gene-proteins from MCF7 in a cell-free assay. Measurements were taken 18 hours after chemical dosing in a 96-well plate.NVS_NR_hER is one of one assay component(s) measured or calculated from the NVS_NR_hER assay. It is designed to make measurements of radioligand binding, a form of binding reporter, as detected with scintillation counting signals by Lysate-based radiodetection technology.Data from the assay component NVS_NR_hER was analyzed into 1 assay endpoint. This assay endpoint, NVS_NR_hER, was analyzed in the positive analysis fitting direction relative to DMSO as the negative control and baseline of activity. Using a type of binding reporter, loss-of-signal activity can be used to understand changes in the binding as they relate to the gene ESR1. Furthermore, this assay endpoint can be referred to as a primary readout, because the performed assay has only produced 1 assay endpoint. To generalize the intended target to other relatable targets, this assay endpoint is annotated to the nuclear receptor intended target family, where the subfamily is steroidal.
Binding assays used specific radioligands (tritiated, iodinated) with non-radioactive competitive displacement ligands in agonist or antagonist protocols (as indicated) and various reference compounds and inhibitors to titrate specific binding to receptors and transporters. Most enzyme assays (CYPs, kinases, phosphatases, proteases, HDACs) used recombinant protein and specific substrates (fluorescence mostly, some colorimetric and radioactive) and inhibitors, followed by a biochemical separation of substrate and product. All assays for the biochemical HTS were initially run in duplicate at a single concentration (10 uM for CYP450 assays and 25 uM for all others). […] Each assay was run with positive and negative controls, and concurrent controls on every plate. The follow-up (secondary) screen tested active chemical-pairs in concentration series, as well as a few additional assays not tested in the primary screen, some selected negative inactives, and several cases re-run in the concentration series for confirmatory purposes.

Structure (SMILES) | outcome | AC50
CC(C)OC(=O)C(O)(c1ccc(Cl)cc1)c1ccc(Cl)cc1 | inactive | –
CCCCOP(=O)(O)OCCCC | inactive | –
c1cc(OCC2CO2)ccc1Cc1ccc(OCC2CO2)cc1 (stereo not drawn) | inactive | –
CSc1ccc(C(=O)C(C)(C)N2CCOCC2)cc1 | – | 25 µM (active)
CCN(CC)c1c([N+](=O)[O-])cc(C(F)(F)F)c(N)c1[N+](=O)[O-] | inactive | –
CCOP(=O)(Sc1ccccc1)Sc1ccccc1 | inactive | –
CC(Oc1ccc(Oc2ncc(C(F)(F)F)cc2Cl)cc1)C(=O)O (stereo not drawn) | inactive | –
[Hg+2].[I-].[I-] | inactive | –
COP(=S)(NC(C)C)Oc1ccc(C)cc1[N+](=O)[O-] (stereo not drawn) | – | 11.5 µM (active)
COC(=O)C(C)N(C(=O)Cc1ccccc1)c1c(C)cccc1C (stereo not drawn) | inactive | –
O=C1C(Cl)=C(Cl)C(=O)C(Cl)=C1Cl | inactive | –
CC(=O)[O][Pb]([c]1ccccc1)([c]1ccccc1)[c]1ccccc1 | – | 8.22 µM (active)
OC(c1ccc(F)cc1)(c1cncnc1)c1ccccc1Cl (stereo not drawn) | – | 21.2 µM (active)
CCCN(CCC)c1c([N+](=O)[O-])cc(S(C)(=O)=O)cc1[N+](=O)[O-] | inactive | –
Oc1ccc(C2(c3ccc(O)cc3)c3ccccc3-c3ccccc32)cc1 | – | 0.644 µM (active)
IC(I)=C(I)I | inactive | –
COc1cc(OC)c(OC)cc1C=O | inactive | –
O=C(O)c1cc[c]([Hg][Cl])cc1 | inactive | –
C=CC(=O)OCCCCO | inactive | –
c1coc(-c2nc3ccccc3[nH]2)c1 | inactive | –
O=[N+]([O-])c1cc(C(F)(F)F)c(Cl)c([N+](=O)[O-])c1Cl | inactive | –
COP(=O)(OC)Oc1ccc([N+](=O)[O-])cc1 | inactive | –
N#Cc1sc2c(=O)c3ccccc3c(=O)c=2sc1C#N | – | 10.3 µM (active)
